For five molecules, AC50 and outcome results are on record in PubChem BioAssay (EPA / NIEHS).

Molecules are shown by their SMILES. Some compounds were tested as several samples or in several runs, with calls that do not always agree. Activity calls are given as the source filed them. The calls were made as follows: active = hit-call score of the fitted dose curve at least 0.9, where 1 is the maximum; inactive = score below 0.9.

Read-out in assay [1]: Vascular cell adhesion molecule 1 (VCAM1), VCAM1 (gene 7412)
In words: BSK_4H_VCAM1: BioMAP Diversity Plus: 4H Assay for Vascular cell adhesion molecule 1 (VCAM1) Biomarker Activity (AID 2283033).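 As to outcome: cell-surface VCAM-1 protein measured by ELISA.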 Conditions: primary human endothelial cells (HUVEC); actives raise or lower the signal. The method in brief:
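HUVEC, 24 h post-dose; VCAM-1 by ELISA. Bidirectional curve fit vs DMSO baseline. Parallel SRB total-protein stain (0.1% SRB after 10% TCA fixation, 560 nm) for cytotoxicity.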

Read-out in assay [2]: Interferon-gamma inducible Protein 10 (IP10), CXCL10 (gene 3627)
Put plainly: BSK_BE3C_IP10: BioMAP Diversity Plus: BE3C Assay for Interferon-gamma inducible Protein 10 (IP10) Biomarker Activity (AID 2283034). The following applies: primary human bronchial epithelial cells; actives raise or lower the signal. The method in brief:
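ELISA readout of IP-10 in BE3C system: primary human bronchial epithelial cells, 24 h post-dosing; bidirectional curve fit vs DMSO baseline.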

Read-out in assay [3]: Monokine induced gamma interferon (MIG), CXCL9 (gene 4283)
Put plainly: BSK_BE3C_MIG: BioMAP Diversity Plus: BE3C Assay for Monokine induced gamma interferon (MIG) Biomarker Activity (AID 2283035).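 As to outcome: MIG protein measured by ELISA in BE3C cultures after 24 h of dosing.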 The following applies: primary human bronchial epithelial cells; actives raise or lower the signal. The method, boiled down:
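Dose cells (human primary bronchial epithelial), incubate 24 h, quantify MIG by ELISA, then fit concentration–response in both directions relative to DMSO control.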

Read-out in assay [4]: Transforming growth factor beta 1 (TGFb1), TGFB1 (gene 7040)
In words: BSK_BE3C_TGFb1: BioMAP Diversity Plus: BE3C Assay for Transforming growth factor beta 1 (TGFb1) Biomarker Activity (AID 2283036;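 as to outcome: TGF-b1 protein level measured by ELISA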). The following applies: primary human bronchial epithelial cells; actives raise or lower the signal. The method, boiled down:
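Read-out: ELISA for TGF-b1 in primary human bronchial epithelial cultures, 24 h post-dose. Bidirectional curve fitting vs DMSO control; gain or loss of signal both scored.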

Read-out in assay [5]: Plasminogen activator inhibitor-1 (PAI1), SERPINE1 (gene 5054)
In words: BSK_BE3C_PAI1: BioMAP Diversity Plus: BE3C Assay for Plasminogen activator inhibitor-1 (PAI1) Biomarker Activity (AID 2283037). Conditions: primary human bronchial epithelial cells; actives raise or lower the signal. The method in brief: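 ELISA read-out of PAI-1 from human bronchial epithelial primary cells, 24 h post-dosing; bidirectional curve fit vs DMSO baseline, gain or loss of signal scored.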

Read-out in assay [6]: urokinase plasminogen activator (uPA), PLAU (gene 5328)
Put plainly: BSK_BE3C_uPA: BioMAP Diversity Plus: BE3C Assay for urokinase plasminogen activator (uPA) Biomarker Activity (AID 2283038).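 As to outcome: uPA protein level quantified by ELISA in cell cultures; uPA read one day after compound addition.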 Conditions: primary human bronchial epithelial cells; actives raise or lower the signal. The method, boiled down:
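Using confluent primary human lung bronchial epithelial cultures, we dosed chemicals, waited 24 h, then ran a uPA ELISA, fitting bidirectionally against DMSO.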

Read-out in assay [7]: Urokinase-type plasminogen activator receptor (uPAR), PLAUR (gene 5329)
In words: BSK_BE3C_uPAR: BioMAP Diversity Plus: BE3C Assay for Urokinase-type plasminogen activator receptor (uPAR) Biomarker Activity (AID 2283039).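 As to outcome: uPAR protein level measured by ELISA on the cells; cells exposed to compound for one day before measurement.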 Conditions: primary human bronchial epithelial cells; actives raise or lower the signal. The method, boiled down:
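ELISA readout of uPAR on human lung primary bronchial epithelial cells, 24 h post-dosing. Bidirectional curve fit relative to DMSO vehicle baseline; gain or loss of signal both scored.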

Read-out in assay [8]: Interleukin-6 (IL6), IL6 (gene 3569)
Put plainly: BSK_CASM3C_IL6: BioMAP Diversity Plus: CASM3C Assay for Interleukin-6 (IL6) Biomarker Activity for (AID 2283040). The following applies: primary human coronary artery smooth muscle cells; actives raise or lower the signal.

Read-out in assay [9]: Tissue plasminogen activator (tPA), PLAT (gene 5327)
Put plainly: BSK_BE3C_tPA: BioMAP Diversity Plus: BE3C Assay for Tissue plasminogen activator (tPA) Biomarker Activity (AID 2283041).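 As to outcome: tPA level quantified by ELISA one day after compound addition.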 Conditions: primary human bronchial epithelial cells; actives raise or lower the signal. The method, boiled down: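 ELISA read-out of tPA on human primary bronchial epithelial cells, 24 h post-dosing; bidirectional fit vs DMSO negative control/baseline.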

Read-out in assay [10]: Interleukin-8 (IL8), CXCL8 (gene 3576)
Put plainly: BSK_CASM3C_IL8: BioMAP Diversity Plus: CASM3C Assay for Interleukin-8 (IL8) Biomarker Activity (AID 2283042).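 Also: IL-8 protein level quantified by ELISA.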 Conditions: primary human coronary artery smooth muscle cells; actives raise or lower the signal.

Read-out in assay [11]: Human Leukocyte Antigen - DR isotype (HLADR), HLA-DRA (gene 3122)
Put plainly: BSK_CASM3C_HLADR: BioMAP Diversity Plus: CASM3C Assay for Human Leukocyte Antigen - DR isotype (HLADR) Biomarker Activity (AID 2283043).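 Also: cell-surface HLA-DR protein level quantified by ELISA.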 Conditions: primary human coronary artery smooth muscle cells; actives raise or lower the signal.

Read-out in assay [12]: Macrophage colony-stimulating factor (MCSF), CSF1 (gene 1435)
Put plainly: BSK_CASM3C_MCSF: BioMAP Diversity Plus: CASM3C Assay for Macrophage colony-stimulating factor (MCSF) Biomarker Activity (AID 2283044).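 Also: M-CSF protein amount quantified by ELISA after 24 h exposure.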 Conditions: primary human coronary artery smooth muscle cells; actives raise or lower the signal.

Read-out in assay [13]: Low-density lipoprotein receptor (LDLR), LDLR (gene 3949)
In words: BSK_CASM3C_LDLR: BioMAP Diversity Plus: CASM3C Assay for Low-density lipoprotein receptor (LDLR) Biomarker Activity (AID 2283045).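 Also: LDLR protein level on the cell surface quantified by ELISA.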 Conditions: primary human coronary artery smooth muscle cells; actives raise or lower the signal.

Read-out in assay [14]: Monocyte Chemoattractant Protein-1 (MCP1), CCL2 (gene 6347)
Put plainly: BSK_CASM3C_MCP1: BioMAP Diversity Plus: CASM3C Assay for Monocyte Chemoattractant Protein-1 (MCP1) Biomarker Activity (AID 2283046).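 Also: MCP-1 level quantified by ELISA 24 h after dosing.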 The following applies: primary human coronary artery smooth muscle cells; actives raise or lower the signal.

Assay [15] is described as follows: BSK_CASM3C_Proliferation: Cell Proliferation Assessment in the BioMAP Diversity Plus: CASM3C Assay (AID 2283047).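 Also: sulforhodamine B total protein stain as relative cell number at 560 nm; sub-confluent cells exposed 48 h before staining; fitted both ways against DMSO so gain or loss of cell number.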 Conditions: primary human coronary artery smooth muscle cells.
Read-out in assay [16]: Monokine induced gamma interferon (MIG), CXCL9 (gene 4283)
In words: BSK_CASM3C_MIG: BioMAP Diversity Plus: CASM3C Assay for Monokine induced gamma interferon (MIG) Biomarker Activity (AID 2283048).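 Also: MIG protein level measured by ELISA.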 The following applies: primary human coronary artery smooth muscle cells; actives raise or lower the signal.

Read-out in assay [17]: serum amyloid A (SAA), SAA1 (gene 6288)
Put plainly: BSK_CASM3C_SAA: BioMAP Diversity Plus: CASM3C Assay for serum amyloid A (SAA) Biomarker Activity (AID 2283049).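 Also: SAA protein level quantified by ELISA.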 Conditions: primary human coronary artery smooth muscle cells; actives raise or lower the signal.

The nature of assay [18]: BSK_CASM3C_SRB: Viability Assessment in the BioMAP Diversity Plus: CASM3C Assay (AID 2283050).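 Also: total protein by SRB staining as cytotoxicity measure in parallel cultures; cells exposed to compound for 24 h.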 Conditions: primary human coronary artery smooth muscle cells.
Read-out in assay [19]: Thrombomodulin, THBD (gene 7056)
Put plainly: BSK_CASM3C_Thrombomodulin: BioMAP Diversity Plus: CASM3C Assay for Thrombomodulin Biomarker Activity (AID 2283051).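 Also: thrombomodulin protein level measured by ELISA 24 h after dosing.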 Conditions: primary human coronary artery smooth muscle cells; actives raise or lower the signal.

Read-out in assay [20]: Tissue Factor, F3 (gene 2152)
Put plainly: BSK_CASM3C_TissueFactor: BioMAP Diversity Plus: CASM3C Assay for Tissue Factor Biomarker Activity (AID 2283052).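 Also: cell surface tissue factor protein level read by ELISA.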 Conditions: primary human coronary artery smooth muscle cells; actives raise or lower the signal.

Usually AC50 stands for the concentration giving half of the maximal activity seen. For the molecule `O=C(CCCN1CCC(O)(c2ccc(Cl)cc2)CC1)c1ccc(F)cc1`, the half-maximal activity concentration (AC50) is 20 µM (active) in assay [1], 9.2 µM (active) in assay [13] and 20 µM (active) in assay [15]. Moreover, the result in assay [2], in assay [3], in [4], in assay [5], in assay [6] and in assay [7] was inactive. Also, the outcome in assay [8], in assay [9], in assay [10], in [11], in assay [12] and in assay [14] was inactive. The outcome in assay [16], in [17], in assay [18], in [19] and in assay [20] was inactive.
On to `CN(Cc1cnc2nc(N)nc(N)c2n1)c1ccc(C(=O)N[C@@H](CCC(=O)O)C(=O)O)cc1`, for which the result in assay [1], in assay [2], in [3], in assay [4], in assay [5] and in [6] was inactive. Further, the outcome in assay [7], in [8], in assay [9], in [10], in assay [11] and in assay [12] was inactive. Also, the outcome in assay [13], in [14], in [15], in assay [16], in [17] and in assay [18] was inactive. Also, the result in assay [19] and in [20] was inactive. In [5], the half-maximal activity concentration (AC50) was 2.71 µM (active).
For the molecule `C=COC(=O)C(C)(C)CCCCCC`, the AC50 in assay [1] was 30.2 µM (active); in assay [2], 33.5 µM (active); in assay [5], 29.4 µM (active); in assay [6] it was 20 µM (active); in assay [8], 32 µM (active); in assay [9] it was 20 µM (active). The AC50 in assay [11] was 35.9 µM (active); in [12], 32 µM (active); in assay [14] it was 20 µM (active); in [15] it was 37.8 µM (active); in [16], 32.6 µM (active); in assay [18], 31.9 µM (active). In addition, the AC50 in assay [20] was 20 µM (active). Moreover, the outcome in [3], in assay [4], in [7], in [10], in assay [13] and in assay [17] was inactive. Besides, the result in [19] was inactive.
Turning to `Cc1ccc(C(=O)c2ccccc2)cc1`, the values for the AC50 in assay [1], in [10] and in assay [11] were 30.2 µM (active), 0.0224 µM (active) and 3.97 µM (active), respectively. For the same molecule, the outcome in [2], in assay [3], in assay [4], in assay [5], in assay [6] and in [7] was inactive. Besides, the result in assay [8], in [9], in assay [12], in assay [13], in assay [14] and in assay [15] was inactive. Further, the outcome in assay [16], in assay [17], in assay [18], in assay [19] and in assay [20] was inactive.
Consider `CCCCc1oc2ccccc2c1C(=O)c1cc(I)c(OCCN(CC)CC)c(I)c1`, for which the half-maximal activity concentration (AC50) was 19.6 µM (active) in [1]; 12 µM (active) in assay [2]; 23.3 µM (active) in assay [3]; 12.2 µM (active) in assay [4]; 18.8 µM (active) in assay [5]; 20.1 µM (active) in [6]. Moreover, the concentration at half-maximal activity (AC50) in [7] was 20.6 µM (active); in assay [8] it was 27.8 µM (active); in assay [9] it was 9.06 µM (active); in assay [10], 23.9 µM (active); in assay [11] it was 5.94 µM (active); in assay [12] it was 22 µM (active). Besides, the concentration at half-maximal activity (AC50) in [13] was 27.2 µM (active); in assay [14], 25.1 µM (active); in [15] it was 8.1 µM (active); in assay [16], 24 µM (active); in [17], 12.4 µM (active); in assay [18], 18.9 µM (active). The half-maximal activity concentration (AC50) is 27.9 µM (active) in assay [19] and 24 µM (active) in assay [20].
